In all, about 1,600 compounds went through this assay and about 1,100 (69%) were called active. The set was probably picked from earlier hits. Only a sample is shown. Unmarked numbers belong to inactive results. No stated cut-off is given here; in the data, active means inhibition above about 50%; inactive means the rest.

The inhibition is the relative decrease from the control value, in per cent.

The test deals with Phospholipase A2 (Homo sapiens) (UniProt P04054). The experiment in a line: PLA2 enzyme inhibition, counter-screen for ATG4B inhibitor project, biochemical, single concentration, uHTS hits (AID 588402). The conditions noted are these: purified PLA2, NBD-C6-HPC fluorescence, 45 min; at 8.33 µM; active compounds read high.
Phospholipase A2 (Homo sapiens), sequence (P04054 whole entry, looked up): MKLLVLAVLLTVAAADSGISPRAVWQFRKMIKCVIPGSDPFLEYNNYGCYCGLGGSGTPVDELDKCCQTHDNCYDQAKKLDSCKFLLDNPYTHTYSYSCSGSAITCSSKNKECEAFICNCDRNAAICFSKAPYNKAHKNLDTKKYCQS
In the case of `Cc1ccc(CNC(=O)c2ccccc2CCc2ccccc2)cc1`, the inhibition was 45.9%.

In the case of `COc1cccc(Cn2cc(/C=N/NC(=O)c3cc(O)cc(O)c3)c3ccccc32)c1`, the inhibition is 76.6% (active).

Turning to `FC(F)(F)c1cccc(NC(=S)Nc2cccc(Cl)c2)c1`, the inhibition was 70.8% (active).

For `CCOc1ccc(-n2c(SC(C)C(=O)OC)nc3c(c2=O)SCC3)cc1` (stereo unspecified), the inhibition is 56.4% (active).

`Cc1c(Cl)cccc1NC(=S)NCc1ccc2c(c1)OCO2`: the inhibition was 62.1% (active).

Consider `O=C(C(=O)N1CCc2ccccc2C1)c1c[nH]c2ccccc12`, for which the inhibition is 71% (active).

With `Cc1cccc(NC(=S)NCCc2ccc(Cl)cc2)c1C`, the inhibition is 57.9% (active).

With `COc1cnc(-c2ccccn2)nc1Oc1ccc(C(C)(C)C)cc1`, the inhibition is 67.2% (active).

For `NC(=O)c1sc2nc3c(c(-c4ccccc4)c2c1N)CCC3`, the inhibition was 46.6%.

On to `Cc1cccc(C)c1N1CCN(S(=O)(=O)N2CCCCC2)CC1`, for which the inhibition was 54.3% (active).

In the case of `Cc1ncc(CC(=O)n2cc(C(=O)c3cc(Cl)ccc3O)cn2)s1`, the inhibition is 84.3% (active).

Regarding `O=C(O)CCn1cc(/C=C/C(=O)c2ccc(Cl)cc2)c(-c2cccc(Br)c2)n1`, the inhibition is 43.2%.

Turning to `Cc1nn(-c2ccccc2)c(C)c1/C=N/NC(=O)CSc1nc2ccccc2c(=O)n1-c1ccccc1`, the inhibition is 31.8%.

`O=C1Nc2cc(Cl)c(Cl)cc2N(O)N1c1cc(Cl)cc(Cl)c1`: the inhibition is 39.8%.

As to `NC(=O)Cc1ccc2c(c1)[nH]c1ccccc12`, the inhibition was 51% (active).

For the compound `CC1=C/C(=N\S(=O)(=O)c2ccccc2)C(C(C)C)=CC1=O`, the inhibition was 84.4% (active).

Turning to `OC(CNCc1ccc(Cl)c(Cl)c1)c1ccccc1` (stereo unspecified), the inhibition was 38.9%.

Take `NC(=O)Cc1ccc2sc(-c3ccccc3)nc2c1`: the inhibition is 79.7% (active).

Consider `CCc1ccc2c(c1)C(c1ccc([N+](=O)[O-])cc1)=NNC(c1ccccc1)=N2`, for which the inhibition is 24.1%.

Turning to `Cc1cccc(C2c3[nH]c4ccccc4c3CCN2C(=O)c2cc(-c3cccn3C)n[nH]2)n1` (stereo unspecified), the inhibition is 75.6% (active).

As to `CCCC1=Nc2cc(C(=O)NCc3ccco3)ccc2Sc2ccccc21`, the inhibition was 46.3%.

For `O=C(/C=C/c1ccc(Cl)cc1)N1CCN(c2ccccc2[N+](=O)[O-])CC1`, the inhibition is 53% (active).

On to `Clc1ccccc1CSc1nnc(-c2ccco2)c(-c2ccco2)n1`, for which the inhibition was 34.9%.

As for `O=C(N[C@@H](Cc1c[nH]c2ccccc12)C(=O)O)OCC1c2ccccc2-c2ccccc21`, the inhibition is 72.1% (active).

Turning to `COc1cccc(CNc2nc(C(F)(F)F)nc3ccccc23)c1`, the inhibition is 63.6% (active).

With `CCOC(=O)c1c(C)[nH]c2c1-c1ccccc1C(=O)C2=O`, the inhibition is -20.8%.

Consider `CC(=O)Nc1ccc(C(=O)Nc2nc(-c3cc(C)n(Cc4ccccc4)c3C)cs2)cc1`, for which the inhibition is 38.2%.

As to `Cc1ccc(C2=Nc3c(ccc4ccccc34)C(c3ccncc3)=NN2)cc1`, the inhibition was 68.7% (active).

As to `Cc1nc2ccccc2c(-c2ccccc2)c1C(=O)c1ccccc1`, the inhibition is 81.3% (active).

Regarding `Cc1ccc(N=C2NC(=O)/C(=C/C=C/c3ccco3)S2)cc1C`, the inhibition was 36.4%.

With `O=c1c2sccc2nc(SCc2cc(=O)n3ccccc3n2)n1-c1ccc(Br)cc1`, the inhibition is 51.5% (active).

Regarding `Cc1c(NC(=S)NCc2ccc(F)cc2)cccc1[N+](=O)[O-]`, the inhibition is 70.7% (active).

Turning to `CCCOc1ccc2c3c(c(=O)oc2c1OCCC)CCC3`, the inhibition is 40.9%.

`Cc1cccc(C)c1N1C(=O)CN(Cc2ccccc2)C1=S`: the inhibition was 90.3% (active).

Regarding `FC(F)(F)Oc1ccc(NC(=S)NCc2ccccc2)cc1`, the inhibition was 47.2%.

Regarding `CCCc1nc2c(c(=O)c3ccccc3n2C)c(=O)n1C1CCCCCC1`, the inhibition is -14.6%.

`O=C(COC(=O)/C(=C/c1cccs1)c1cccs1)NCc1ccccc1Cl`: the inhibition was 68.2% (active).

Take `CCc1nc(N2CCN(C(C)=O)CC2)c2c3c(sc2n1)CCCC3`: the inhibition is 52.4% (active).

In the case of `CCc1cccc(C)c1N1C(=O)CN(Cc2ccccc2)C1=S`, the inhibition was 92.4% (active).

In the case of `Cc1ccc(-c2cc(C(=O)N3CCc4ccccc4C3)no2)cc1`, the inhibition is 43.8%.

As to `O=C(CSc1nc(-c2ccccc2)cs1)Nc1cccc([N+](=O)[O-])c1`, the inhibition was 16.5%.

In the case of `Cc1ccc(CSc2nc(-c3ccccc3)c(C#N)c(=O)[nH]2)cc1`, the inhibition is 32.1%.

In the case of `Cc1ccc(Nc2cc(=O)n(C3CCCCC3)c(=O)[nH]2)cc1C`, the inhibition is 2.78%.

Turning to `CCc1ccccc1NC(=O)/C(=C/c1ccccc1)c1ccccc1`, the inhibition was 61.7% (active).

In the case of `Fc1ccc2[nH]c3c(N4CCN(Cc5ccc6c(c5)OCO6)CC4)ncnc3c2c1`, the inhibition is 48.4%.

For `Cc1cccc(NC(=S)Nc2ccc(Cl)c(Cl)c2)c1`, the inhibition is 60.1% (active).

In the case of `COc1ccc2c(c1)CCc1c(C(=O)N3CCc4ccccc4C3)noc1-2`, the inhibition is 47.9%.

As for `COc1ccc(/C=C2/CCCc3ccccc3C2=O)cc1`, the inhibition is 53.3% (active).

As to `O=C1c2ccccc2C(=O)N1Cc1cc(-c2ccccc2Cl)no1`, the inhibition was 64.2% (active).

Regarding `O=C1C(=O)N(CC2COc3ccccc3O2)c2ccccc21` (stereo unspecified), the inhibition was 78.5% (active).

In the case of `Cc1c(Cl)c([N+](=O)[O-])nn1Cc1ccc(C(=O)N/N=C\c2cc(Cl)ccc2O)o1`, the inhibition is 72.6% (active).

With `CC(C)(C)C1CCc2c(sc3nc(SCC(N)=O)nc(N)c23)C1` (stereo unspecified), the inhibition is 47.6%.

With `Cc1ccc(-n2c(SCC(=O)N/N=C/C=C/c3ccccc3[N+](=O)[O-])nc3ccccc3c2=O)cc1`, the inhibition is 40.7%.

`O=C(N/N=C/c1coc2ccccc2c1=O)c1cc2ccccc2o1`: the inhibition is 55.8% (active).

For `S=C(NCCc1ccccc1)NCc1ccccc1Cl`, the inhibition was 54.4% (active).

For the compound `Cc1c(Cl)c([N+](=O)[O-])nn1CCCC(=O)Nc1cc(Cl)ccc1Cl`, the inhibition was 69.4% (active).

On to `CCN1CCN(c2c(Cl)cccc2NC(=O)c2ccc(Br)o2)CC1`, for which the inhibition was 61.6% (active).

Consider `CCOC(=O)c1c(-c2ccccc2)oc2cc(Br)c(O)c(C=O)c12`, for which the inhibition is 40.9%.

For the compound `CN(Cc1c(F)cccc1Cl)S(=O)(=O)c1cccs1`, the inhibition was 58.8% (active).

For `COc1ccc(NC(=O)COc2ccc(C(=O)c3ccc(F)cc3)cc2)cc1S(N)(=O)=O`, the inhibition was -4.37%.

On to `c1ccc(C2=Nc3cccc4cccc(c34)N2)cc1`, for which the inhibition is 58.5% (active).

For `Cc1cccc(C)c1-n1c(C)cc(/C=C2\C(=O)NN(c3ccccc3)C2=O)c1C`, the inhibition was 63.7% (active).

`Oc1c(Cl)cc(Cl)c(Cl)c1Cc1c(O)c(Cl)cc(Cl)c1Cl`: the inhibition is 82.7% (active).

On to `CN(C)Cc1ccc(F)cc1Sc1cc(Cl)ccc1Cl`, for which the inhibition was 42.7%.

Consider `COc1ccc(Br)cc1C(=O)NC(=S)Nc1cc(-c2nc3ccccc3[nH]2)ccc1C`, for which the inhibition was 74.1% (active).

For `Cc1nc(SCC(=O)N2CCc3ccccc3C2)c2c(C)c(C)sc2n1`, the inhibition is 76.5% (active).

As for `CC1CCN(C(=O)c2ccc(CSc3ccc(Cl)cc3)cc2)CC1`, the inhibition is 58.1% (active).

Take `Cc1c(Cl)cccc1NC(=O)Nc1ccc(C(=O)N2CCCC2)cc1`: the inhibition was 56.6% (active).

For `COc1cccc(NC(=O)NCc2ccc(F)cc2)c1`, the inhibition is 52.3% (active).

As to `O=C(O)C(c1ccccc1)N1C(=O)/C(=C\c2ccc(-c3cccc(Cl)c3)o2)SC1=S` (stereo unspecified), the inhibition is 45%.

For the compound `CC(C)c1nc(SCC(=O)Nc2cccc(C(=O)O)c2)c2c3c(sc2n1)CCCC3`, the inhibition was 70.6% (active).

In the case of `O=C1N=C(N2CCc3ccccc3C2)S/C1=C\c1ccc(O)cc1`, the inhibition was 23.3%.

With `Cc1ccc(S(=O)(=O)N(CC(=O)Nc2cccc([N+](=O)[O-])c2)Cc2ccc(Cl)cc2)cc1`, the inhibition is 80.7% (active).

As for `COC(=O)c1c(NC(=O)C2CC(C)=C(C)CC2C(=O)O)sc2c1CCCCC2` (stereo unspecified), the inhibition is 68% (active).

Take `CCCc1[nH]nc2c1C(c1ccc(OC(=O)c3ccco3)cc1)C(C#N)=C(N)O2` (stereo unspecified): the inhibition is 67.4% (active).

Take `COC(=O)c1c(NC(=O)COC(=O)[C@@H](NS(=O)(=O)c2ccccc2)C(C)C)sc2c1CCC2`: the inhibition is 81.7% (active).

Consider `COc1ccc(/C=C2\CCc3ccccc3C2=O)c(OC)c1OC`, for which the inhibition was 23.1%.

On to `CC(C)c1ccc2c(c1)c(SC(C)(C)C)c(CC(C)(C)C(=O)O)n2Cc1ccc(Cl)cc1`, for which the inhibition is 57.7% (active).

On to `O=C(Nc1nnc(SCc2ccccc2Cl)s1)c1cccc([N+](=O)[O-])c1`, for which the inhibition was 57.6% (active).

With `O=C(COC(=O)c1cc2c(s1)CCCC2)NCc1ccccc1Cl`, the inhibition was 59.3% (active).

Take `COc1ccc(/C=C2/SC(=O)N(CCCCCC(=O)Nc3ccccc3C(=O)O)C2=S)cc1`: the inhibition was 24.3%.

As for `COC(=O)N/N=C/c1cn(CCCOc2ccc(C)cc2)c2ccccc12`, the inhibition is 43%.

With `O=C(NCc1ccccc1)[C@H]1C[C@@H]1[C@H](NP(=O)(c1ccccc1)c1ccccc1)c1ccccc1`, the inhibition was 79% (active).

For `Fc1cccc(Cl)c1CSc1ccc(-c2ccco2)nn1`, the inhibition was 49.5%.

`CCOC(=O)C(C)Sc1nc2ccccc2c(=O)n1CC1CCCCC1` (stereo unspecified): the inhibition was 44.5%.

For `CCOC(=O)N/N=C/c1cn(Cc2ccccc2Cl)c2ccccc12`, the inhibition is 48.2%.

For `COc1ccc(C)cc1S(=O)(=O)N(CC(=O)Nc1cccc([N+](=O)[O-])c1)c1ccc(C)cc1`, the inhibition was 86.6% (active).

Regarding `O=C(Nc1cccc(F)c1)NC1CCCc2ccccc21` (stereo unspecified), the inhibition was 71.2% (active).

In the case of `CCOc1ccc2c(c1)C(c1ccc(C)cc1)=NNC(c1ccc(C)cc1)=N2`, the inhibition is 74.7% (active).

Regarding `CC(=O)c1c(C)n(-c2ccc(N(C)C)cc2)c2ccc(OCC(N)=O)cc12`, the inhibition is 82.6% (active).

In the case of `Cc1ccc(Nc2ccc(C(N)=O)cc2[N+](=O)[O-])cc1`, the inhibition was 59.4% (active).

Turning to `Cc1ccc(NC(=O)CC2S/C(=N/N=C3\CCCc4ccccc43)NC2=O)cc1` (stereo unspecified), the inhibition is 60% (active).

For `CC1(OC(=O)C2CCCC2)C(=O)C=C2C=C(c3ccc(C#N)cc3)OC=C2C1=O` (stereo unspecified), the inhibition is 66.5% (active).

For the compound `Cc1ccc(Oc2cc(NC(=O)CCCn3nc(C)c([N+](=O)[O-])c3C)cc([N+](=O)[O-])c2)cc1`, the inhibition is 63% (active).

As for `COc1cccc(/C=N/Nc2ccc(S(=O)(=O)Nc3ccccc3C(=O)O)cc2[N+](=O)[O-])c1O`, the inhibition is 56.1% (active).

Take `CC(C)(C)c1ccc(OC2=CS(=O)(=O)c3ccccc32)cc1`: the inhibition was 55.9% (active).

(Values after PubChem BioAssay AID588402 (Sanford-Burnham Center for Chemical Genomics, 2011).)
